Structures are written as SMILES. Results with a measured potency or affinity are listed apart. The source made the active and inactive calls.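 Rule for the calls: active = viability loss whose fitted half-maximal concentration is at most twice the top valid tested dose; inconclusive = flat curve with 30 to 70% loss, or poor fit; inactive = the rest.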

A short description of this assay: HepG2 cell cytotoxicity, dose response, cytotoxicity control, ATP luminescence, cherry-pick, set 6 (AID 1053125).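 Note: negative values mean loss of viability signal.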 The settings on record: HepG2 viability, ATP luminescence (CellTiter-Glo), 72 h; series mostly up to 26 µM.
Take `O=C(O)c1ccc(-c2ccc(/C=C3\NC(=O)N(Cc4ccc(Cl)cc4)C3=O)o2)cc1`: the call was inactive.
Take `O=C(COC(=O)c1cc(S(=O)(=O)N2CCCCC2)ccc1N1CCOCC1)c1ccccc1Cl`: the result was inactive.
The result for `CN1CCc2c(sc(NC(=O)C3CCCCC3)c2C(N)=O)C1` reads “inactive”; that for `CCn1c(=NC(=O)CSC(C)=O)sc2cc(OC)ccc21`, “inactive”.
As for `CC(=O)OC[C@@H]1CN(Cc2ccccc2)C[C@H](n2cnc3c(N(C)C(C)C)ncnc32)O1`, the call was inactive.
As to `CCc1cccc(C)c1NC(=S)NCc1ccc2c(c1)cc(C)n2C`, the result was inactive.
The result for `CN(C)/C=C/C(=O)c1c(F)cccc1F` reads “inactive”; that for `Cc1c(C(=O)NCc2cccc([N+](=O)[O-])c2)sc(=O)n1Cc1cccc(F)c1`, “inactive”.
The result for `Cc1oc(/N=C/c2ccc(F)cc2)c(C#N)c1C` reads “inactive”; that for `O=C(O)[C@@H]1CCCN1S(=O)(=O)c1cccc(S(=O)(=O)N2CCC[C@H]2C(=O)O)c1`, “inactive”.
For `COc1ccccc1C1C2=C(CC(C)(C)CC2=O)N(CC(=O)O)C2=C1C(=O)CC(C)(C)C2`, the compound was classed as inactive.
The result for `Cc1noc(C)c1-c1ccc(C(=O)NCCc2ccccc2)c2occc12` reads “inactive”.
For the compound `O=C(Cn1ccc([N+](=O)[O-])n1)N1CCCCCC1`, the outcome was inactive.
With `CCC(C)NC(=S)N1CCN(Cc2ccc3c(c2)OCO3)CC1` (configuration not stated) the entry was “inactive”; with `Cn1c(=N)c(S(=O)(=O)c2ccccc2)cc2c(=O)n3ccccc3nc21`, “inactive”; with `O=C(O)c1cccc(Nc2nc(-c3cc4ccccc4oc3=O)cs2)c1`, “inactive”.
Consider `Cc1ccc(-c2nc3ccsc3c(=O)[nH]2)cc1`, for which the compound was called inactive.

The values are drawn from PubChem BioAssay AID1053125 (Broad Institute, 2014).
